Measurements: publication PMC7862700, “An all-to-all approach to the identification of sequence-specific readers for epigenetic DNA modifications on cytosine”

Legend:
Test in all cases: DAPPL (digital affinity profiling via proximity ligation, sequencing); 10 mM Tris-HCl pH 7.5, 50 mM NaCl, 1 mM DTT, 4% glycerol, room temperature, 30 min; GST-TFs on glutathione beads, 16-mer random dsDNA library, 0.1% formaldehyde crosslink after washing; high values mean tight binding
FEV = target: T1, FEV (Homo sapiens, UniProt Q99581 1-238); conditions: protein: recombinant; tags: N-terminal GST; dsDNA, one strand shown
T1 sequence: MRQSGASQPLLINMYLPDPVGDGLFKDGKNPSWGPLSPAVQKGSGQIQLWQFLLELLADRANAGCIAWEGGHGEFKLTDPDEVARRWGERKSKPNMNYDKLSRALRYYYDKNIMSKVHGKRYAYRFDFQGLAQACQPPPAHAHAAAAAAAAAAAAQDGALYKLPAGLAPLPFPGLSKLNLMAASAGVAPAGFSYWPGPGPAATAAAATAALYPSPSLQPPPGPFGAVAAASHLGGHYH
Summary of the method: (§1)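 Human transcription factors were made in yeast as GST fusions, captured on glutathione beads and barcoded with DNA. With a tag-only sample included, the pool was incubated with 200 nmole of a random double-stranded 16-mer DNA library in Tris/NaCl/DTT/glycerol buffer at room temperature for 30 min, then crosslinked with 0.1% formaldehyde after washing, ligated by proximity, amplified and sequenced. For binding signal, each hexamer's read frequency for a factor is divided by its frequency for the tag-only sample.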

ETV5 = ETV5 (Homo sapiens, UniProt P41161 1-510); conditions: protein: recombinant; tags: N-terminal GST; dsDNA, one strand shown
Summary of the method: as §1

HSF1 = HSF1 (Homo sapiens, UniProt Q00613 1-529); conditions: protein: recombinant; tags: N-terminal GST; chain copies: 3; dsDNA, one strand shown
Summary of the method: as §1

SPIC = target: T2, SPIC (Homo sapiens, UniProt Q8N5J4 1-248); conditions: protein: recombinant; tags: N-terminal GST; dsDNA, one strand shown
T2 sequence: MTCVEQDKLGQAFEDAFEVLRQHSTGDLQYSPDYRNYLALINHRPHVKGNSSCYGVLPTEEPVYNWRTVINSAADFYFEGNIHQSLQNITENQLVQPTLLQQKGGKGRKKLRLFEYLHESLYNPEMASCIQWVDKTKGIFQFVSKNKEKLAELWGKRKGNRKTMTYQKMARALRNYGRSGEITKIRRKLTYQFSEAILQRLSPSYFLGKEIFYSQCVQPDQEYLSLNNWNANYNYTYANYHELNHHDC
Summary of the method: as §1

ELF4 = ELF4 (Homo sapiens, UniProt Q99607 1-663); conditions: protein: recombinant; tags: N-terminal GST; dsDNA, one strand shown
Summary of the method: as §1

ELK4 = target: T3, ELK4 (Homo sapiens, UniProt P28324-2 1-405); conditions: protein: recombinant; tags: N-terminal GST; dsDNA, one strand shown
T3 sequence: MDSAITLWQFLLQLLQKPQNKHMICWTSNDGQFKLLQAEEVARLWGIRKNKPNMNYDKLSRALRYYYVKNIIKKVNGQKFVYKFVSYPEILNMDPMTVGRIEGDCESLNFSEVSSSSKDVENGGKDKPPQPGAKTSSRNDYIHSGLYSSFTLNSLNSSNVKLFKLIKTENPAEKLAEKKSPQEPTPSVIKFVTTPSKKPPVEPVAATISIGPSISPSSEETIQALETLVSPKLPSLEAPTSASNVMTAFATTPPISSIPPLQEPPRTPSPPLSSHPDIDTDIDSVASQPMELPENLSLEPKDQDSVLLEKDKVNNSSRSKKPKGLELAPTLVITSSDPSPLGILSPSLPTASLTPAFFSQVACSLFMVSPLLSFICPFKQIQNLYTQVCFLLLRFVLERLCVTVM
Summary of the method: as §1

ETV2 = target: T4, ETV2 (Homo sapiens, UniProt O00321 1-342); conditions: protein: recombinant; tags: N-terminal GST; dsDNA, one strand shown
T4 sequence: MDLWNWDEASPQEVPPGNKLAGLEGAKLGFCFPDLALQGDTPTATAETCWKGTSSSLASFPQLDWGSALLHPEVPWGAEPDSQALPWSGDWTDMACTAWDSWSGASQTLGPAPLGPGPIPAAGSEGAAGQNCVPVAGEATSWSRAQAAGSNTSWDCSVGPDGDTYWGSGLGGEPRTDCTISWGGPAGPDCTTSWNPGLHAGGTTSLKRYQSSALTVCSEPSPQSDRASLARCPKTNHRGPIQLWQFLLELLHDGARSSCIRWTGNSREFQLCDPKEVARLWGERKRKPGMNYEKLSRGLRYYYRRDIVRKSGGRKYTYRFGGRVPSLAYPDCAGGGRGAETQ
Summary of the method: as §1

ELF3 = target: T5, ELF3 (Homo sapiens, UniProt P78545 1-371); conditions: protein: recombinant; tags: N-terminal GST; dsDNA, one strand shown
T5 sequence: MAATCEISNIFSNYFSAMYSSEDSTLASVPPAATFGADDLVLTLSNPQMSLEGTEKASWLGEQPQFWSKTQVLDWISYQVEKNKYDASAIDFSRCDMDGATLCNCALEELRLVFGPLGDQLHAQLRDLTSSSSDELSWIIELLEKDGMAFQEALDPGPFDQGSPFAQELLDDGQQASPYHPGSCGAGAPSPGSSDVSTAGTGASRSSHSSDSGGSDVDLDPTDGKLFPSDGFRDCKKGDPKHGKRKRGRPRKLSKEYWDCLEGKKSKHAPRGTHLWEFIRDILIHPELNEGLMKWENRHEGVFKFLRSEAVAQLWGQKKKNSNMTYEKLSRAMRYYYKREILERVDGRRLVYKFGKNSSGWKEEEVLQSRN
Summary of the method: as §1

CRX = CRX (Homo sapiens, UniProt O43186 1-299); conditions: protein: recombinant; tags: N-terminal GST; dsDNA, one strand shown
Summary of the method: as §1

Sequence of CRX (O43186 whole entry): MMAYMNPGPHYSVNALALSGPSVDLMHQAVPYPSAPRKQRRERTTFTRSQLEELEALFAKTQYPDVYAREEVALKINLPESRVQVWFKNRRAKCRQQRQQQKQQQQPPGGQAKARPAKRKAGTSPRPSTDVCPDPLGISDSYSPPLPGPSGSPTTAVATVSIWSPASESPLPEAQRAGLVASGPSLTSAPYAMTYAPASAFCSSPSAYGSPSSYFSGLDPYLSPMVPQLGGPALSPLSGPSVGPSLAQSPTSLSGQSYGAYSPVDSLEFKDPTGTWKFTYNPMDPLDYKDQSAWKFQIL
Sequence of ETV5 (P41161 whole entry): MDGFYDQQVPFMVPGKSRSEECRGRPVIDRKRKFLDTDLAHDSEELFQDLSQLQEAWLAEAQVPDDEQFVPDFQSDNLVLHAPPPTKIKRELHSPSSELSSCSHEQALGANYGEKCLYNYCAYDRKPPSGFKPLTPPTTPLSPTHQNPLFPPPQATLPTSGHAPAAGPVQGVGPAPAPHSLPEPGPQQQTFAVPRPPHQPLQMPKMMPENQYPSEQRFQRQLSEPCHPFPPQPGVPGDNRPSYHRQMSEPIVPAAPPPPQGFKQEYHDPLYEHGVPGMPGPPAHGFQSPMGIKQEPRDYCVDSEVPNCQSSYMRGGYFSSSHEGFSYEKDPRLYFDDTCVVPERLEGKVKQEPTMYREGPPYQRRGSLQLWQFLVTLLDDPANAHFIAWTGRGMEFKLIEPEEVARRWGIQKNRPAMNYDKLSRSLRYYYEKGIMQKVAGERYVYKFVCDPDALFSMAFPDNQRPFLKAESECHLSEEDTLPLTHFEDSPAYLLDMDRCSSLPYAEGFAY
Sequence of ELF4 (Q99607 whole entry): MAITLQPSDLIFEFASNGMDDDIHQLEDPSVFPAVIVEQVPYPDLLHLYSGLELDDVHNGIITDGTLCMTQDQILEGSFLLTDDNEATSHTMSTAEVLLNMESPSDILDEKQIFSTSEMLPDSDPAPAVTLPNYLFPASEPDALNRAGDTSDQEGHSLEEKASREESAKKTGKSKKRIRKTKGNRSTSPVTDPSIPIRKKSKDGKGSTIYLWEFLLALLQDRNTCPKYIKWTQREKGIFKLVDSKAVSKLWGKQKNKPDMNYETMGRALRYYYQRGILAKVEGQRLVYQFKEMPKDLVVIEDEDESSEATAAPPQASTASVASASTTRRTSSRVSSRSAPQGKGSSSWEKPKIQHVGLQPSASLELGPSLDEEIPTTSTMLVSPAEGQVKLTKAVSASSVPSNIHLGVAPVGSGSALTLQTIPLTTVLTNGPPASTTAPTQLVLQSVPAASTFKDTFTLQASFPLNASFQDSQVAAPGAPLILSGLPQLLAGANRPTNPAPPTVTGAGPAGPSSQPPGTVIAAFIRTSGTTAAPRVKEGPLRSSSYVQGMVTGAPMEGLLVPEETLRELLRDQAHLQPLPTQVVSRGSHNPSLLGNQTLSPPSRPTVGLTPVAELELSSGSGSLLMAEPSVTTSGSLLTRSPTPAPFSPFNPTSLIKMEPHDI
Sequence of HSF1 (Q00613 whole entry): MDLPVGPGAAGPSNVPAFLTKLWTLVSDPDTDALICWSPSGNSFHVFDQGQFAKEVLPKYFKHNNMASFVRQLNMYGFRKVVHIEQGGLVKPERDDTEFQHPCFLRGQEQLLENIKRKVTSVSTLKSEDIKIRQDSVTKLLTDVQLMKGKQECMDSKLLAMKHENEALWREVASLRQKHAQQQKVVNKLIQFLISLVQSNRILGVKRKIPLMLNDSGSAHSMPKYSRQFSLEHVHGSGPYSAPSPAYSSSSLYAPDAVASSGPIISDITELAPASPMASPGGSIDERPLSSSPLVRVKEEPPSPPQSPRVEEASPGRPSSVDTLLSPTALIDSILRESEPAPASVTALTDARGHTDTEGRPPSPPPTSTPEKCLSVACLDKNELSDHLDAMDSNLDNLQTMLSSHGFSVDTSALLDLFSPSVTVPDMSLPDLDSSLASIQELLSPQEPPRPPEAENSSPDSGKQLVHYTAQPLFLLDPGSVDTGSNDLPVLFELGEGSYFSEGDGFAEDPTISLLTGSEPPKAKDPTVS

## TTCCAC
FEV
  binding signal: 1.37 fold enrichment (6-mer frequency, TF over GST control)
ETV5
  binding signal: 1.41 fold enrichment (6-mer frequency, TF over GST control)
HSF1
  binding signal: 1.83 fold enrichment (6-mer frequency, TF over GST control)
SPIC
  binding signal: 1.57 fold enrichment (6-mer frequency, TF over GST control)
ELF4
  binding signal: 1.42 fold enrichment (6-mer frequency, TF over GST control)
ELK4
  binding signal: 1.39 fold enrichment (6-mer frequency, TF over GST control)
ETV2
  binding signal: 1.42 fold enrichment (6-mer frequency, TF over GST control)
ELF3
  binding signal: 1.38 fold enrichment (6-mer frequency, TF over GST control)
CRX
  binding signal: 1.26 fold enrichment (6-mer frequency, TF over GST control)
